PubChem BioAssay (NCI)
Compounds without any hit were thinned out: in the full panel of roughly 79,000, 15% have a hit. Active and inactive are the calls of the source. No stated cut-off is given here; in the data, active means growth inhibition above about 70%; inactive means the rest.

Assays:
[1] = NCI Yeast Anticancer Drug Screen. Data for the rad50 strain (AID 155);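 further: 0% = growth of vehicle-only cultures of the same strain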; conditions: S. cerevisiae rad50 strain growth inhibition; at 50.0 µM; stronger effect = higher value
Method in brief: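 A DNA repair-deficient yeast mutant serves as the test organism; compound-induced growth inhibition is calculated against vehicle-treated cells.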

[2] = NCI Yeast Anticancer Drug Screen. Data for the mec2-1 strain (AID 157); conditions: S. cerevisiae mec2-1 strain, at 50.0 µM, stronger effect = higher value
Method in brief: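 Mutant yeast (mec2-1) grown with compound; growth inhibition relative to vehicle control reported.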

[3] = NCI Yeast Anticancer Drug Screen. Data for the sgs1 mgt1 strain (AID 161);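 further: 0% = growth of cultures given vehicle only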; conditions: S. cerevisiae sgs1 mgt1 strain, at 50.0 µM, stronger effect = higher value
Method in brief: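 This yeast growth screen uses a strain with defined DNA-repair lesions; compound-treated growth is compared with vehicle-treated growth.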

[4] = NCI Yeast Anticancer Drug Screen. Data for the cln2 rad14 strain (AID 165);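 further: 0% = growth equal to vehicle treated cultures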; conditions: S. cerevisiae cln2 rad14 strain, at 50.0 µM, stronger effect = higher value
Method in brief: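 Readout is yeast growth inhibition versus vehicle-treated controls, using a strain with cln2 and rad14 alterations exposed to compound.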

[5] = NCI Yeast Anticancer Drug Screen. Data for the bub3 strain (AID 167); conditions: S. cerevisiae bub3 mutant strain, at 50.0 µM, stronger effect = higher value
Method in brief: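 Inhibition values come from growth of compound-treated mutant yeast normalised to vehicle-treated controls.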

[6] = NCI Yeast Anticancer Drug Screen. Data for the mlh1 rad18 strain (AID 175); conditions: S. cerevisiae mlh1 rad18 strain growth inhibition; at 50.0 µM; stronger effect = higher value
Method in brief: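 Genetically defined yeast (DNA repair-deficient) exposed to compounds; growth inhibition determined relative to vehicle.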

Measured: growth inhibition

O=C1c2cccc3cccc(c23)C(=O)N1CCCN(CCO)CCO
inactive: [1] -1.25% | [2] 4.25% | [3] -4.35% | [4] 7.95% | [5] -7.6% | [6] 14.2%

O=C(O)c1ccc(C2COc3ccc(Cl)cc3C2)cc1 (stereo not drawn)
inactive: [1] -10.8% | [2] -19.8% | [3] -23.8% | [4] 4.7% | [5] -19.2% | [6] -24.2%

Cc1ccc2c(c1)C(=O)c1ccccc1C2=O
inactive: [1] 7.8% | [2] 1.05% | [3] 1.9% | [4] 11.9% | [5] 52% | [6] 6%

CCCCN(CCCC)CCC(O)c1ccc(OC)c2ccccc12 (stereo not drawn)
inactive: [1] 44.6% | [2] 4.55% | [3] 56.2% | [4] 57.4% | [5] 16.4% | [6] 49.7%

CC[N+](C)(CC)CC[N+]1(C)CCCCCCC1
inactive: [1] 12.9% | [2] 5.45% | [3] 5.8% | [4] -40.6% | [5] 10.4% | [6] 15.6%

COc1cc(CCNC2=CC(=O)c3ncccc3C2=O)ccc1O
inactive: [1] 31.6% | [2] 34% | [3] -8.25% | [4] 4.95% | [5] 5.8% | [6] 14.3%

O=C(NCCCNCCCCNCCCNC(=O)C(F)(F)F)C(F)(F)F
inactive: [1] 5.05% | [2] -0.9% | [3] 6.6% | [4] -8.45% | [5] 4.25% | [6] 3.3%

COc1ccc(Br)cc1C1SCC(=O)N1c1nncs1 (stereo not drawn)
inactive: [1] 12% | [2] 7.7% | [3] 26.8% | [4] 11.2% | [5] 16.4% | [6] 23.8%

O=c1[nH]c2cc([N+](=O)[O-])ccc2nc1/C(=N/Nc1ccccc1)C(O)c1ccc(C(O)/C(=N\Nc2ccccc2)c2cnc3cc([N+](=O)[O-])ccc3n2)cc1 (stereo not drawn)
inactive: [1] -4.05% | [2] -23.9% | [3] -11.4% | [4] 5.25% | [5] -6.45% | [6] -4.3%

CN(C)C=Nc1cccc2cnccc12
inactive: [1] 24.7% | [2] 3.4% | [3] 14.5% | [4] 21.2% | [5] 13.1% | [6] -16.7%

CN(C)Cc1cc(N=Nc2ccccc2Cl)cc(CN(C)C)c1O
inactive: [1] -40.5% | [2] -19.1% | [3] -9.25% | [4] -14.3% | [5] 12.3% | [6] -13.4%

O=S(=O)(Nc1c(Cl)c(Cl)c(NS(=O)(=O)c2ccccc2)c(Cl)c1Cl)c1ccccc1
inactive: [1] 46.2% | [2] 0.6% | [3] 13.4% | [4] -5.6% | [5] 4.55% | [6] 15.5%

S=C1NNC2(C(=S)N1)c1ccccc1-c1ccccc12
inactive: [1] 32.4% | [2] -11.2% | [3] 14.6% | [4] 5% | [5] 3.2% | [6] 55.4%

CC(C)(C)CC(C)(C)c1ccc(OCCOc2ccc(S(=O)(=O)O)cc2[N+](=O)[O-])cc1
inactive: [1] 68.8% | [2] 30.9% | [4] 1.65% | [5] -8.85% | [6] 37.2%
active: [3] 71.7%

C/C=C/c1ccc(OCC)c(OC)c1
inactive: [1] 24.4% | [2] 6.25% | [3] 12.3% | [4] -8.8% | [5] -17.2% | [6] 16.3%

CN(C)CCC(C(N)=O)c1ccccc1 (stereo not drawn)
inactive: [1] 36.1% | [2] -1.7% | [3] -3.7% | [4] 38.9% | [5] -5.85% | [6] 18.1%

CCCCOC(=O)C1CCCCC1C(=O)OCCCC (stereo not drawn)
inactive: [1] -3.7% | [2] 14.8% | [3] -0.45% | [4] 63.1% | [5] 12.2% | [6] -21.4%

CN(C)C1=C(c2ccccc2)C(=O)C(c2ccccc2)=C1c1ccccc1
inactive: [1] 39.8% | [2] 3.25% | [3] 22.1% | [4] -32.3% | [5] 7.05% | [6] 13.3%

COc1ccc2nc3c([N+](=O)[O-])ccc(NCCCN(C)C)c3c(NCCCN(C)C)c2c1
inactive: [1] -5.15% | [2] 9.3% | [3] 11.7% | [4] 38.3% | [5] -28.4% | [6] -1.6%

O=c1c2cccnc2[nH]c2ccc3scnc3c12
inactive: [1] -8.85% | [2] -11.3% | [3] -3.75% | [4] 22.2% | [5] -20.1% | [6] 40.7%

Nc1nc(Cl)cc(Nc2ccc3c(c2)CCC3)n1
inactive: [1] 15.2% | [2] 6.8% | [3] 26.5% | [4] 19.1% | [5] 23.6% | [6] -20.4%

CCCCCCCCCCCCN1CCCN(CCCCCCCCCCCC)CC1
active: [2] 99.2% | [4] 96.7% | [5] 98.7% | [6] 99.2%
inactive: [1] 56.7% | [3] 7.45%

CC(=O)OC1CC(C(C)C)CCC1C (stereo not drawn)
inactive: [1] 18.1% | [2] 12.8% | [3] 6.3% | [4] 4.95% | [5] -8.55% | [6] 11.7%

N#CC(C(=O)C(=O)Nc1cccc(Cl)c1)c1ccccc1 (stereo not drawn)
inactive: [1] -4.55% | [2] -6.9% | [3] -19% | [4] -89.1% | [5] -11.8% | [6] -4.2%

CCCCn1cnc2c(N)ncnc21
inactive: [1] -0.05% | [2] -7.75% | [3] -5.45% | [4] -18.1% | [5] 1.45% | [6] -15.5%

Cc1cccc2c(C=O)c[nH]c12
inactive: [1] 8.9% | [2] -3.1% | [3] -13.4% | [4] -9.55% | [5] 4.95% | [6] 14.2%

CC(=O)OCCSc1ccc(Cl)cc1
inactive: [1] -2.4% | [2] 9.8% | [3] 6.6% | [4] -33.2% | [5] -23.3% | [6] -7.65%

Nc1ccc(C(=O)N/N=C/c2ccc(Cl)cc2Cl)cc1
inactive: [1] 27% | [2] -4.05% | [3] 11.9% | [4] 8% | [5] 13.1% | [6] -5.75%

CCOC(=O)CCC(NC1=C(Cl)C(=O)c2ccccc2C1=O)C(=O)O (stereo not drawn)
inactive: [1] 12.2% | [2] 2.15% | [3] 20.4% | [4] -63.1% | [5] 0.15% | [6] 24.9%

CCCCNC(=O)CCC(NS(=O)(=O)c1ccc(C)cc1)C(=O)NCCCC (stereo not drawn)
inactive: [1] 5.1% | [2] 2.1% | [3] -9% | [4] 1.85% | [5] -3.1% | [6] -18.7%

c1cc(CCc2ccncc2)ccn1
inactive: [1] 21.9% | [2] -16.1% | [3] 2.5% | [4] 3.6% | [5] 1.3% | [6] 22.4%

Cc1cccc(C)c1NC(=O)C(Cl)Cl
inactive: [1] -2.9% | [2] -0.6% | [3] -3.9% | [4] 5.05% | [5] -12% | [6] -0.15%

CCOC(=O)CN1CN(CCc2ccccc2)CC(C)(C)C1OCC (stereo not drawn)
inactive: [1] 37.1% | [2] 31.6% | [3] 43.4% | [4] 20.6% | [5] 41.2% | [6] 39.5%

O=c1[nH]c(=S)[nH]c2[nH]ccc12
inactive: [1] 6.75% | [2] -13.9% | [3] -19.6% | [4] -1.1% | [5] -0.6% | [6] -4.4%

CN1C(=O)C(Cc2cnc[nH]2)NC1=S (stereo not drawn)
inactive: [1] 11.5% | [2] 25.1% | [3] 22.6% | [4] -7.5% | [5] 10.7% | [6] 1.1%

COc1c(C=O)c2c(c(OC)c1OC)-c1ccc(OC)c(=O)cc1[C@@H](NC(C)=O)CC2
inactive: [1] 12.5% | [2] -9.6% | [3] -0.25% | [4] 7.15% | [5] 2.9% | [6] -0.95%

CCOC(=O)C(C(=O)OCC)=c1sc(=C(C(=O)OCC)C(=O)OCC)s1
inactive: [1] 20.2% | [2] 7.8% | [3] 17.1% | [4] 5.05% | [5] -2.5% | [6] 9.3%

Nc1ccccc1OCC(=O)Nc1c(N)ncnc1N
inactive: [1] 0.4% | [2] -6.35% | [3] 6.85% | [4] 2.95% | [5] 5.9% | [6] -3.8%
